# Assay results published in PubChem BioAssay (NCI).
# The panel holds about 83,000 compounds, 20% with a hit somewhere; the sample as a whole holds those more often.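 Activity criterion: percent growth below 10, measured after cells in 96-well plates were exposed to a single compound concentration for 48 hours.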 Unmarked numbers belong to inactive results. Active and inactive are the calls of the source.
# Test system: HOP-62 NSCLC
# Experiment: NCI-60 one-dose screen, 48 h (100 = growth as untreated, 0 = no growth, -100 = all killed)
# Conditions: 10 µM unless noted
# Protocol: Growth inhibition of the HOP-62 human Non-Small Cell Lung tumor cell line is measured as a screen for anti-cancer activity. Cells are grown in 96 well plates and exposed to the test compound for 48 hours. Compounds are tested at a single concentration, which is 10^-5 M for most compounds. The reported endpoint is percent growth (GI% or GIPRCNT), where numbers from 0 - 100% represent growth inhibition, and numbers from -100% - 0 represent cell death. For example, a value of 40 represents 60% growth inhibition. A value of 0 means no net growth occurred over the course of the experiment. A value of -40 indicates 40% of cells at the beginning of the experiment died by the end of the experiment. A value of -100 means all cells are dead at the end of the experiment.
# NCI-60 Human Tumor Cell Lines Screen was performed using the standard one-dose NCI protocol, which is described in more detail at https://dtp.cancer.gov/discovery_development/nci-60/default.htm.
# Compounds with GIPRCNT values below 10 were considered active. Activity score was based on GIPRCNT using the following formula: […]
# Score is 0 for GIPRCNT values of 100 or above, 50 for GIPRCNT values of 0, and 100 for GIPRCNT values of -100.
row,Structure (SMILES),growth
1,CC(C)N1C(=O)/C(=c2\sc3n(c2=O)C2C(NN=3)N(C)C(=O)N2C)c2ccccc21 (stereo not given),74.7%
2,Cc1ccc(C(=O)c2ccc(CC(=O)NN3C(=O)c4ccccc4C3=O)n2C)cc1,88.9%
3,COc1ccc2c(c1)c(/C(O)=C1\COC(=O)C1=O)cn2Cc1ccc(F)cc1,112%
4,C=CCN1C(=O)c2cccc3c(N4CCOCC4)ccc(c23)C1=O,26.4%
5,Nc1ccc(-c2csc(-n3[nH]c(=O)ccc3=O)n2)cc1,107%
6,O=C(/C=C/c1ccccc1)c1ccc(Nc2nc(Nc3ccc(F)cc3)nc(Nc3ccc(Cl)cc3)n2)cc1,102%
7,CCNC(=O)Oc1ccc(/C(=C(/C)Cc2ccc(OC)cc2)c2ccc(OCCN3CCCCC3)cc2)cc1,91.5%
8,Fc1ccc(Cn2cc(CSc3nc4ccccc4o3)nn2)cc1,87.5%
9,CCN1C(=O)N(CC)C2C1NN=c1s/c(=C\c3ccc(C(F)(F)F)cc3)c(=O)n12 (stereo not given),39.1%
10,CNC1=C([N+](=O)[O-])C(c2ccc(OC)cc2)C(C#N)=C(c2cccs2)O1 (stereo not given),99.6%
11,COc1ccc2c(c1)c(-c1nc(-c3c[nH]c4ncccc34)cs1)cn2CCCN1CCOCC1,28.9%
12,COc1cc(OC)c(C(=O)C(CN(C)C)CN(C)C)cc1OC,84.7%
13,CCOC(=O)c1c(C)nc2ccccc2c1/C=C/c1ccccc1,93.8%
14,CCOC(=O)C(Cc1ccc(OC)cc1)C(=O)OCC,52.8%
15,Cc1cccc(-c2nc(Nc3ccc4ncsc4c3)c3ccccc3n2)n1,80.2%
16,Nc1ncnc2c1N=C(c1ccc3c(c1)OCO3)CC(c1cccc(Nc3ccnc4cc(C(F)(F)F)ccc34)c1)N2 (stereo not given),84.5%
17,O=C(/C=C/C12c3ccccc3C(c3ccccc31)C1C(=O)NC(=O)C12)c1ccc(Br)cc1 (stereo not given),56.3%
18,C/C=C(/C)n1cnc2c(Nc3ccccn3)nc(Cl)nc21,102%
19,O=C1/C(=C/c2ccc(O)c(O)c2)COc2ccc(-c3ccccc3)cc21,77.5%
20,C/C(=N\O)c1ccc(NC(=O)CSc2nnc(-c3cc(-c4ccc(S(C)(=O)=O)cc4)nc4ccccc34)n2-c2ccccc2)cc1,98.7%

row,Structure (SMILES),growth
1,CC1=C2[C@@H](CC1)[C@]1(C)O[C@@](C3CCCCC3)(C[C@H]1OC(=O)CO)[C@H]2OC(=O)/C=C/c1ccccc1,91%
2,CS(=O)(=O)c1ccc(NC(=O)c2ccccc2)nc1,95.6%
3,Nc1c(C(=O)Nc2cccc(Cl)c2)sc2nc3c(cc12)CCCC3,91.8%
4,Cc1ccc(NC(=O)Cn2c(Br)nc3c2c(=O)n(C)c(=O)n3C)cc1,6.37% (active)
5,Cc1ccc(N2C(=O)CCC2=O)cc1,99.2%
6,Cn1c2c(c3ccc(Cl)c(Cl)c31)C(C#N)C(C)(C)NC2=O (stereo not given),90.7%
7,O=C(CCCCCCN1CC(=O)N2[C@H](c3ccc(Cl)cc3)c3[nH]c4ccccc4c3C[C@@H]2C1=O)NO,61.9%
8,FC(F)(F)Oc1cccc(-c2cnc3ccc(-c4ccncc4)nn23)c1,20.2%
9,C[C@@H]1O[C@@H](O[C@@H]2C[C@H](c3ccc4c(c3O)C(=O)C3=C(C4=O)[C@@]4(O)C(=O)C[C@](C)(O)C[C@@]4(O)C=C3)O[C@H](C)[C@H]2O)CC[C@@H]1O[C@H]1C[C@@H](O)[C@H](O)[C@@H](C)O1,113%
10,CCN(CC)c1ccc(/C=N/NC(=O)Cc2ccc(Nc3ccnc(C(F)(F)F)c3)cc2)c(O)c1,24.5%
11,Cc1ccc(Cl)cc1NC(=O)c1sc2nc3c(cc2c1N)C(=O)CCC3,60.9%
12,CCOc1c(OC)cc2c(c1O)C(=O)N[C@@H]1[C@@H](O)[C@@H](O)[C@H](O)C[C@@H]21,98.6%
13,CC1C=CC(OC(=O)C(C)(O)CCC(O)(C(=O)OC2CC(O)C(C(C)C)CC2(C)O)C(C)C)(C(C)C)CC1 (stereo not given),-68.7% [4.63 µM] (active)
14,CC1(C)CC2=C3C=C[C@@H]4[C@@]5(C)CCC(=O)C(C)(C)[C@@H]5CC[C@@]4(C)[C@]3(C)CC[C@@]2(C(=O)O)C[C@H]1O,30.1%
15,[2H]C([2H])([2H])Oc1ccc(F)cc1/C=C/C(=O)/C=C(/C=C/c1cc(F)ccc1OC([2H])([2H])[2H])OB(F)F,97.8%
16,Cn1c(=O)c2[nH]c(SCC(=O)Nc3ccc(C(=O)/C=C/c4ccccc4Cl)cc3)nc2n(C)c1=O,90.4%
17,COc1cccc(Nc2ncnc3cc(NC(=O)CCl)ccc23)c1,-89.8% (active)
18,CCCCCCCC/C=C\CCCCCCCCOc1ccc(CC(=O)NCC[N+]2(C)CCOCC2)cc1,30.7%
19,O=C(N=Nc1c(O)[nH]c2ccccc12)Nc1ccc(F)cc1,83.2%
20,O=C(NNC(=O)c1nc2cc(F)ccc2n2cccc12)c1cnccn1,29.7%
